# Reference: PubChem BioAssay (NCATS)
# Inconclusive results are not listed. A call without a number means that no potency is given here. A number with no mark means an inactive call. Activity calls are given as the source filed them. The call rests on the fitted dose curve; in most records, active means well fitted curve in the direction sought with a large enough effect; inconclusive means small, poorly fitted or top-dose-only effect, or another doubt; inactive means no such curve, though single readings can be large or run the other way.
# Target: Nuclear receptor subfamily 1 group I member 3 (Homo sapiens) (UniProt Q14994)
# Assay: Primary qHTS for antagonist of constitutive androstane receptor (CAR) against the NCATS DSHEA and TCM libraries (AID 1794836);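 on activity change, negative = inhibition: HepG2 cells stably expressing hCAR with CYP2B6 luciferase reporter stimulated by CITCO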
# Conditions: CAR reporter cell assay, antagonist mode, luciferase; series mostly up to 40 µM
# Text: Assay Development and Screening Technology Laboratory (ADST)
# National Center for Advancing Translational Sciences (NCATS), Rockville, MD
# National Institute of Health (NIH), Bethesda, Maryland
# Dietary Supplements and Natural Products have minor oversight of their safety and efficacy. We assembled a collection of Dietary Supplements and Natural Products (DSNP) as well as Traditional Chinese Medicinal (TCM) Plant extracts, which were screened against an in vitro panel of assays, including a liver cytochrome p450 enzyme panel, CAR/PXR signaling pathways, and P-gp transporter assays, to assess their activity. This pipeline facilitated the interrogation of Natural Product-Drug Interaction (NaPDI) through prominent metabolizing pathways. In addition, we compared the activity profiles of the DSNP/TCM substances with those of an approved drug collection. Many of the approved drugs have well-annotated mechanisms of action (MOA) while the MOAs for most of the DSNP and TCM samples remain unknown. Based on the premise that compounds with similar activity profiles tend to share similar targets or MOA, we clustered the library activity profiles to identify overlap with the NCATS Pharmaceutical Collection to predict the MOAs of the DSNP/TCM substances. Overall, we highlight four significant bioactivity profiles (measured by p-values) as examples of this prediction.
# To this end, we profiled both collections for potential CAR and/or PXR activity, employing a previously published 1536-well qHTS assay.
# PROTOCOL TABLE (as described by Inglese J, Shamu CE and Guy RK. 2007)
# SEQUENCE No. (e.g., 1, 2, 3, etc.); […] (e.g., Cells, Incubation, Reagent, etc.); VALUE; DESCRIPTION.
# 1; Cells; 4 uL; 1536-well white Greiner assay plate.
# 2; Incubation; 5 hours; 37C, 95% humidity, 5% CO2.
# 3; Compounds; 23 nL; Kalypsis pin tool (Wako USA) equipped with 1536-well pin head to transfer to the assay plates.
# 4; Reagent; 1 uL; 48 uM CITCO (final concentration).
# 5; Incubation; 24 hours; 37C, 5% CO2.
# 6; Detection Reagent 1; 1 uL; CellTiter-Fluor (Promega).
# 7; Incubation; 1 hour; 37C, 5% CO2.
# 8; Detector 1; Fluorescence intensity; ViewLux plate reader (excitation 405 nm, emission 540 nm).
# 9; Detection Reagent 2; 4 uL; ONE-Glo Luciferase reagent (Promega).
# 10; Incubation; 30 min; room temperature.
# 11; Detector 2; Luminescence intensity; ViewLux.
# NOTES (numbers refer to Sequence numbers above)
# 1. 4 uL of HepG2-CYP2B6-hCAR cells at 6.25 x 10^5 cells/mL (2,500 cells/well) were dispensed using a Multidrop Combi dispenser in tissue culture-treated 1536-well white assay plates (Greiner Bio-One) in the same culture media, without geneticin and blasticidin included.
# 2. Plates were incubated for 5 hours at 37C, 95% humidity, and 5% CO2 to allow for cell attachment.
# 3. Compounds (final concentrations of most substances ranged from 15.6 nM to 31.9 uM), positive control (for antagonist mode: PK11195 with a final concentration range 2.8 nM to 92 uM), and toxicity control tetraoctyl ammonium bromide (final concentration of 92 uM) were transferred (23 nL) via pintool (Wako Automation).
# 4. After compound transfer, plates were dispensed with 1 uL of the known hCAR agonist 6-(4-Chlorophenyl)imidazo[2,1-b][1,3]thiazole-5-carbaldehyde O-(3,4-dichlorobenzyl)oxime (CITCO, final concentration of 48 uM) in the antagonist mode using a BioRAPTR FRDTM.
# 6. 1 uL of CellTiter-Fluor (Promega, Madison, Wisconsin) was added using a BioRAPTR FRDTM.
# 8. Fluorescence intensity (Ex/Em = 405 nm/540 nm) is obtained using the ViewLux plate reader to determine cell viability.
# 9. 4 uL of ONE-Glo Luciferase reagent (Promega) was added to each well using the BioRAPTR FRDTM,
# 10. Luminescence intensity is read using the ViewLux detector.
# Potency means the concentration at half of the fitted maximal effect.
# Nuclear receptor subfamily 1 group I member 3 (Homo sapiens), sequence (Q14994 whole entry, looked up): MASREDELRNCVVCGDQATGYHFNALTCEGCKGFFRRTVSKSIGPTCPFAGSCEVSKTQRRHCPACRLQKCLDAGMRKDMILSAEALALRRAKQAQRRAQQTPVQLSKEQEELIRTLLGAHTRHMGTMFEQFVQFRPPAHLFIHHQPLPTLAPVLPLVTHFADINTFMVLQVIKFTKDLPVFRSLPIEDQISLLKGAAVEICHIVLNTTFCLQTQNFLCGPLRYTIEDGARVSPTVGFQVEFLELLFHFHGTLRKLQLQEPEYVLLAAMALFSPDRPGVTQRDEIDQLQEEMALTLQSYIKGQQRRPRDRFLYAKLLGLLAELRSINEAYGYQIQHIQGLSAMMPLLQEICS
SMILES,Potency,"activity change, negative = inhibition"
Cc1ccc(O)c(O)c1,inactive,
CC12CC3(O)OC(O1)C1(COC(=O)c4ccc(O)cc4)C3CC21OC1OC(CO)C(O)C(O)C1O (stereo not given),inactive,
O=C(O[C@@H]1Cc2c(O)cc(O)cc2O[C@@H]1c1ccc(O)c(O)c1)c1cc(O)c(O)c(O)c1,inactive,
COc1ccc2ccc(=O)oc2c1,inactive,
CC(=O)O[C@H]1[C@H](O[C@H]2CC[C@]34C[C@]35CC[C@]3(C)[C@@H]([C@@]6(C)CC[C@@H](C(C)(C)O)O6)[C@@H](O)C[C@@]3(C)[C@@H]5C[C@H](O[C@@H]3O[C@H](CO)[C@@H](O)[C@H](O)[C@H]3O)[C@H]4C2(C)C)OC[C@@H](O)[C@@H]1O,inactive,
C[C@@H]1OC(O[C@H]2[C@H](O)[C@@H](O)[C@H](OC[C@H]3O[C@@H](OC(=O)[C@]45CCC(C)(C)C[C@@H]4C4=CCC6[C@@]7(C)CC[C@H](OC8OC[C@H](O)[C@H](O)[C@H]8OC8O[C@@H](C)[C@H](O)[C@@H](O)[C@H]8O)[C@@](C)(CO)C7CC[C@@]6(C)[C@]4(C)CC5)[C@H](O)[C@@H](O)[C@@H]3O)O[C@@H]2CO)[C@H](O)[C@H](O)[C@H]1O (stereo not given in full),inactive,
C=C1C[C@@]23CC[C@H]4[C@@](C)(CCC[C@@]4(C)C(=O)O[C@@H]4O[C@H](CO)[C@@H](O)[C@H](O)[C@H]4O)[C@@H]2CC[C@]1(O[C@@H]1O[C@H](CO)[C@@H](O)[C@H](O[C@@H]2O[C@H](CO)[C@@H](O)[C@H](O)[C@H]2O)[C@H]1O[C@@H]1O[C@@H](C)[C@H](O)[C@@H](O)[C@H]1O)C3,inactive,
O=C(OC[C@H]1O[C@@H](OC(=O)c2cc(O)c(O)c(O)c2)[C@H](OC(=O)c2cc(O)c(O)c(O)c2)[C@@H](OC(=O)c2cc(O)c(O)c(O)c2)[C@@H]1OC(=O)c1cc(O)c(O)c(O)c1)c1cc(O)c(O)c(O)c1,inactive,
CC(C)=CCC[C@](C)(O[C@@H]1O[C@H](CO[C@@H]2O[C@H](CO)[C@@H](O)[C@H](O)[C@H]2O)[C@@H](O)[C@H](O)[C@H]1O)C1CC[C@]2(C)[C@@H]1[C@H](O)CC1[C@@]3(C)CC[C@H](O[C@@H]4O[C@H](CO)[C@@H](O)[C@H](O)[C@H]4O[C@@H]4O[C@H](CO)[C@@H](O)[C@H](O)[C@H]4O)C(C)(C)[C@@H]3CC[C@]12C (stereo not given in full),,-31.6% [at 8.32 µM]
C=C1CC[C@H](O)C/C1=C\C=C1/CCC[C@]2(C)[C@@H]([C@H](C)CC[C@H](C)C(C)C)CC[C@@H]12,inactive,
CC/C=C\C/C=C\C/C=C\CCCCCCCC(=O)O,inactive,
CCCCCC/C=C\CCCCCCCC(=O)O,inactive,
CC1=C(/C=C/C(C)=C/C=C/C(C)=C/C=C/C=C(C)/C=C/C=C(C)/C=C/C2=C(C)CCCC2(C)C)C(C)(C)CCC1,inactive,
Oc1cc(O)c2c(c1)O[C@@H](c1cc(O)c(O)c(O)c1)[C@H](O)C2,inactive,
O=C(OC[C@H]1O[C@@H](OC(=O)c2cc(O)c(O)c(O)c2)[C@H](OC(=O)c2cc(O)c(O)c(O)c2)[C@@H](OC(=O)c2cc(O)c(O)c(O)c2)[C@@H]1O)c1cc(O)c(O)c(O)c1,inactive,
O=c1c(O[C@@H]2O[C@H](CO)[C@H](O)[C@H](O)[C@H]2O)c(-c2ccc(O)c(O)c2)oc2cc(O)cc(O)c12,inactive,
COc1cc(/C=C/c2ccccc2)oc(=O)c1,inactive,
O=C(/C=C/c1ccc(O)c(O)c1)OC1[C@H](O)CC(O)(C(=O)O)C[C@@H]1O (stereo not given in full),inactive,
CC(C)=CCC/C(C)=C/C=C/C(C)=C/C=C/C(C)=C/C=C/C=C(C)/C=C/C=C(C)/C=C/C=C(\C)CCC=C(C)C,inactive,
O=C(/C=C/c1ccc(O)c2c1[C@H](C(=O)O)[C@@H](c1ccc(O)c(O)c1)O2)O[C@H](Cc1ccc(O)c(O)c1)C(=O)O,inactive,

SMILES,Potency,"activity change, negative = inhibition"
COc1ccc(/C=C/c2cc(OC)cc(=O)o2)cc1,inactive,
CC(C)=CCCC(C)(OC1OC(COC2OC(CO)C(O)C2O)C(O)C(O)C1O)C1CCC2(C)C1C(O)CC1C3(C)CCC(OC4OC(CO)C(O)C(O)C4OC4OC(CO)C(O)C(O)C4O)C(C)(C)C3CCC12C (stereo not given),inactive,
C=C[C@H]1CN2CC[C@@]3(C(=O)Nc4ccccc43)[C@@H]2C[C@@H]1/C(=C\OC)C(=O)OC,3.98 µM (active),
O=C(/C=C/c1ccc(O)c(O)c1)O[C@@H]1CC(C(=O)O)=C[C@@H](O)[C@H]1O,inactive,
OC[C@H]1O[C@@H](OC[C@H]2O[C@@H](OC/C=C/c3ccccc3)[C@H](O)[C@@H](O)[C@@H]2O)[C@@H](O)[C@@H]1O,inactive,
CCCCCCC/C=C/C(=O)CCc1ccc(O)c(OC)c1,inactive,
O[C@@H]1[C@@H](O)[C@H](OC/C=C/c2ccccc2)O[C@H](CO[C@@H]2OC[C@H](O)[C@H](O)[C@H]2O)[C@H]1O,inactive,
C=C1CC[C@H](O)C/C1=C\C=C1/CCC[C@]2(C)[C@@H]([C@H](C)CCCC(C)C)CC[C@@H]12,inactive,
Cc1ncc(COP(=O)(O)O)c(C)c1O,inactive,
O=Cc1ccccc1O,inactive,
COC1=C[C@@]23CCN(C)[C@H](Cc4ccc(OC)c(O)c42)C3=CC1=O,inactive,
Oc1cccc(O)c1O,inactive,
C[S+](CC[C@H](N)C(=O)O)C[C@H]1O[C@@H](n2cnc3c(N)ncnc32)[C@H](O)[C@@H]1O (stereo not given in full),inactive,
CC(C)=CCC[C@](C)(O[C@@H]1O[C@H](CO)[C@@H](O)[C@H](O)[C@H]1O)[C@H]1CC[C@]2(C)[C@@H]1[C@H](O)C[C@@H]1[C@@]3(C)CC[C@H](O)C(C)(C)[C@@H]3[C@@H](O[C@@H]3O[C@H](CO)[C@@H](O)[C@H](O)[C@H]3O)C[C@]12C,inactive,
CC[C@H](CC[C@@H](C)[C@H]1CCC2C3CCC4C[C@@H](O)CC[C@]4(C)C3CC[C@@]21C)C(C)C (stereo not given in full),inactive,
CCCCCCCC/C=C/CCCCCCCCCC(=O)O,inactive,
O=C(O)CC(O)(C(=O)O)C(O)C(=O)O (stereo not given),inactive,
CCCCC[C@H](O)CC(=O)CCc1ccc(O)c(OC)c1,inactive,
COC1=C(OC)C(=O)C(C/C=C(\C)CC/C=C(\C)CC/C=C(\C)CC/C=C(\C)CC/C=C(\C)CC/C=C(\C)CC/C=C(\C)CC/C=C(\C)CC/C=C(\C)CCC=C(C)C)=C(C)C1=O,inactive,
COc1cc(-c2oc3cc(O)cc(O)c3c(=O)c2O)ccc1O,inactive,
